# Experimental data published in PubChem BioAssay (NCATS).
# Where “and” joins values, the source holds several entries; their conditions need not be identical. Equal values may be shown once. Results filed as inconclusive are left out. Entries that show only a call come without a potency. A structure can be active in one record and inactive in another. Calls of active or inactive are those of the source. Unless noted, the call rests on the fitted dose curve; in most records, active means well fitted curve in the direction sought with a large enough effect; inconclusive means small, poorly fitted or top-dose-only effect, or another doubt; inactive means no such curve, though single readings can be large; an effect the other way counts as inactive or inconclusive.
# Columns and labels:
# [1] = biological target: Papain (Carica papaya) (UniProt P00784); test: Primary qHTS assay for inhibitors of the protease papain (AID 1645873); conditions: papain Z-FR-AMC cleavage, AMC fluorescence; series mostly up to 49.8 µM;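 further: papain turnover of Z-FR-AMC read as the AMC fluorescence gain over 10 min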; further: potency means the concentration at half of the fitted maximal effect
# Sequence of Papain (Carica papaya) (P00784 whole entry, looked up, the tested form may be a part): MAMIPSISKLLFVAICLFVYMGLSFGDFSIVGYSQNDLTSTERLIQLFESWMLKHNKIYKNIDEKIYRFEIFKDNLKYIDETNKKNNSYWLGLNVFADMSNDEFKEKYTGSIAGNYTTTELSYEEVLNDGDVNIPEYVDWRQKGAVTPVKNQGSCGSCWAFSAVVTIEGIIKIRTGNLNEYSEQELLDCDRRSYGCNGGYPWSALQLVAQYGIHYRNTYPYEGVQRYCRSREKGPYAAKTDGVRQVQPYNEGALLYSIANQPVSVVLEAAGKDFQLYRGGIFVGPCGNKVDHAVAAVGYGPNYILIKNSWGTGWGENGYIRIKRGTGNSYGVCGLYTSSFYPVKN
# [2] = Primary qHTS for inhibitors of nuclear receptor binding SET domain protein 2 (NSD2) in an isogenic RCH-ACV NSD2 p.E1099K mutant (9B) (AID 1645876); conditions: RCH-ACV NSD2 E1099K (9B) viability, CellTiter-Glo, 72 h; series mostly up to 44.9 µM; further: nearly all actives have a fitted effect of over 70% in size; further: potency means the concentration at half of the fitted maximal effect
# [3] = Primary qHTS for inhibitors of nuclear receptor binding SET domain protein 2 (NSD2) in an RCH-ACV wild type WT cells (2C) (AID 1645877); conditions: RCH-ACV (leukaemia line) NSD2 WT (2C) viability, CellTiter-Glo, 72 h; series mostly up to 44.9 µM; further: nearly all actives have a fitted effect of over 70% in size; further: potency means the concentration at half of the fitted maximal effect
# [4] = biological target: Catechol O-methyltransferase (Homo sapiens) (UniProt P21964); test: Confirmatory Screen for Target Class Profiling of Small Molecule Inhibitors of Methyltransferases (AID 1745852; calls by dose curve; further: potency means the concentration at half of the fitted maximal effect); conditions: MTase-Glo luminescence, SAH detection, recombinant enzyme; measured here: COMT max response; stronger effect = lower value
# Sequence of Catechol O-methyltransferase (Homo sapiens) (P21964 whole entry, looked up): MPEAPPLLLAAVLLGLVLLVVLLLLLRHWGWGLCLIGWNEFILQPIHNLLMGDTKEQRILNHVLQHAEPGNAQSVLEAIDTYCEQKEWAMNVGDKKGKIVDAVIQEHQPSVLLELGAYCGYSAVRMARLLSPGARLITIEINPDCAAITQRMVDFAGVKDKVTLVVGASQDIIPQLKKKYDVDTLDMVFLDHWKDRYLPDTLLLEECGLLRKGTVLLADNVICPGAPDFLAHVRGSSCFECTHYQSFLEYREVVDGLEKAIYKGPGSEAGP
# [5] = biological target: Guanidinoacetate N-methyltransferase (Homo sapiens) (UniProt Q14353); test: as above; conditions: MTase-Glo luminescence, SAH detection, recombinant enzyme; activity change, negative = inhibition: at 57.3 µM (top of the series)
# [6] = biological target: Nicotinamide N-methyltransferase (Homo sapiens) (UniProt P40261); test: as above; conditions: MTase-Glo luminescence, SAH detection, recombinant enzyme; measured here: NNMT max response; stronger effect = lower value
# Sequence of Nicotinamide N-methyltransferase (Homo sapiens) (P40261 whole entry, looked up): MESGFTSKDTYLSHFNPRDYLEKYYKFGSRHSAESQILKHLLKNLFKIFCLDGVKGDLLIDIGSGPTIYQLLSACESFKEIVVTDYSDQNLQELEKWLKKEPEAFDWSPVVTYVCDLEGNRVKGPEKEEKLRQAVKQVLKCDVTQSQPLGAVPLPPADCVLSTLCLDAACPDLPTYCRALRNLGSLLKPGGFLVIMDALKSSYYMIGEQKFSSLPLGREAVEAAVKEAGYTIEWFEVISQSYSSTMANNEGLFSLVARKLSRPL
# [7] = biological target: Phenylethanolamine N-methyltransferase (Homo sapiens) (UniProt P11086); test: as above; conditions: MTase-Glo luminescence, SAH detection, recombinant enzyme; measured here: PNMT max response; stronger effect = lower value
# Sequence of Phenylethanolamine N-methyltransferase (Homo sapiens) (P11086 whole entry, looked up): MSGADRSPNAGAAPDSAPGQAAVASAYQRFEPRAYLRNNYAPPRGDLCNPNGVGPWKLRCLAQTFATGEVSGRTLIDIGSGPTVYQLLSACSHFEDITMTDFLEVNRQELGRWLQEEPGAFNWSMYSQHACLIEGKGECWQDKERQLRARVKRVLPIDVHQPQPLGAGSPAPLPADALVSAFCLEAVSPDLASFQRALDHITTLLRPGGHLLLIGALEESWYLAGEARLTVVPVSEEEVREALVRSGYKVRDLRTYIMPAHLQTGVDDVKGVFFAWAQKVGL
# [8] = NCATS anti-infectives library activity on the primary C. elegans qHTS viability assay (AID 1745855; calls by dose curve; further: potency means the concentration at half of the fitted maximal effect); conditions: C. elegans worm area imaging, day 7; series mostly up to 41.8 µM
# Outline: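 GFP read-out by 488 nm laser cytometry at day 0, 3 and 7, gated on object perimeter, area and peak intensity, scored viability of PE254-GFP-FLuc worms exposed to compound in S medium with bacterial capsules at 21 °C.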
# [9] = biological target: Rap guanine nucleotide exchange factor 3 (Homo sapiens) (UniProt O95398); test: Confirmatory qHTS for antagonist of cAMP-regulated guanine nucleotide exchange factor 3 (EPAC1) (AID 1645880); conditions: EPAC1 Rap1B-BODIPY-GDP exchange, fluorescence; series mostly up to 115 µM; further: nearly all actives have a fitted effect of over 55% in size
# Sequence of Rap guanine nucleotide exchange factor 3 (Homo sapiens) (O95398 whole entry, looked up): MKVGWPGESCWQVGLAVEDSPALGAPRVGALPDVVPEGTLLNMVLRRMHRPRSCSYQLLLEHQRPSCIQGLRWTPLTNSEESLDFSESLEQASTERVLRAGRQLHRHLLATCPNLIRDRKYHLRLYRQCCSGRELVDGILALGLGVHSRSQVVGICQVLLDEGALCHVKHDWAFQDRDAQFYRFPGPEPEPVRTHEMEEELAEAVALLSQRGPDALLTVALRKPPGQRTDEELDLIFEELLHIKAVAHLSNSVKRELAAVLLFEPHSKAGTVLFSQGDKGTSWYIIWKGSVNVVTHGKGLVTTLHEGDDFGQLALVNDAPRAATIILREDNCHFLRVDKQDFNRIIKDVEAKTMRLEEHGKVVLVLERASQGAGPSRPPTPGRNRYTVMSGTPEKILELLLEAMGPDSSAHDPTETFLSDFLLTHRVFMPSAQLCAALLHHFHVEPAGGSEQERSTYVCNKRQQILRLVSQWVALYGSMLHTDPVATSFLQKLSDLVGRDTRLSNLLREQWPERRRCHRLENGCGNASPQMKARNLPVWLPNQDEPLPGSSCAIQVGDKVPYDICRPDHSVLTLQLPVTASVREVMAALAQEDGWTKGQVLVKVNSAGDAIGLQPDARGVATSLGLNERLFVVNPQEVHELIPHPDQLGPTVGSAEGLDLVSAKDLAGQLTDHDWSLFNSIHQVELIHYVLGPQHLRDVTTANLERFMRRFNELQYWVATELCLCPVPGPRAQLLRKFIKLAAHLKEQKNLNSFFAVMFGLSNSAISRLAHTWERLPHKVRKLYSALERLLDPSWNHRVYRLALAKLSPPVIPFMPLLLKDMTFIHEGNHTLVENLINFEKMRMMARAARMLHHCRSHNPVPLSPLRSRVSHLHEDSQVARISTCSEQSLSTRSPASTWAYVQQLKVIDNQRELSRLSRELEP
# Outline: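 Released BODIPY-GDP fluoresces less than Rap1-bound BODIPY-GDP; the signal is followed at 480/540 nm at 5-min intervals over 30 min, after 5 min at room temperature. Reactions contain 100 nM EPAC1, 250 nM RAP1B-BODIPY-GDP and 50 uM GDP; results are normalized to ATA and DMSO.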
# [10] = biological target: Rap guanine nucleotide exchange factor 3 (Homo sapiens) (UniProt O95398); test: Confirmatory qHTS for agonist of cAMP-regulated guanine nucleotide exchange factor 3 (EPAC1) (AID 1645881); conditions: EPAC1 Rap1B BODIPY-GDP exchange fluorescence; series mostly up to 154 µM;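 further: EPAC1 catalysed release of BODIPY-GDP from Rap1B seen as fluorescence loss; nearly all actives have a fitted effect of over 75% in size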
# [11] = biological target: Rap guanine nucleotide exchange factor 4 (Homo sapiens) (UniProt Q8WZA2); test: Confirmatory qHTS for agonist of cAMP-regulated guanine nucleotide exchange factor 4 (EPAC2) (AID 1645884); conditions: EPAC2 GEF activity, Rap1B-BODIPY-GDP fluorescence; series mostly up to 154 µM;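 further: nucleotide exchange releases bodipy-GDP from Rap1 and this lowers its fluorescence; nearly all actives have a fitted effect of over 65% in size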
# Sequence of Rap guanine nucleotide exchange factor 4 (Homo sapiens) (Q8WZA2 whole entry, looked up): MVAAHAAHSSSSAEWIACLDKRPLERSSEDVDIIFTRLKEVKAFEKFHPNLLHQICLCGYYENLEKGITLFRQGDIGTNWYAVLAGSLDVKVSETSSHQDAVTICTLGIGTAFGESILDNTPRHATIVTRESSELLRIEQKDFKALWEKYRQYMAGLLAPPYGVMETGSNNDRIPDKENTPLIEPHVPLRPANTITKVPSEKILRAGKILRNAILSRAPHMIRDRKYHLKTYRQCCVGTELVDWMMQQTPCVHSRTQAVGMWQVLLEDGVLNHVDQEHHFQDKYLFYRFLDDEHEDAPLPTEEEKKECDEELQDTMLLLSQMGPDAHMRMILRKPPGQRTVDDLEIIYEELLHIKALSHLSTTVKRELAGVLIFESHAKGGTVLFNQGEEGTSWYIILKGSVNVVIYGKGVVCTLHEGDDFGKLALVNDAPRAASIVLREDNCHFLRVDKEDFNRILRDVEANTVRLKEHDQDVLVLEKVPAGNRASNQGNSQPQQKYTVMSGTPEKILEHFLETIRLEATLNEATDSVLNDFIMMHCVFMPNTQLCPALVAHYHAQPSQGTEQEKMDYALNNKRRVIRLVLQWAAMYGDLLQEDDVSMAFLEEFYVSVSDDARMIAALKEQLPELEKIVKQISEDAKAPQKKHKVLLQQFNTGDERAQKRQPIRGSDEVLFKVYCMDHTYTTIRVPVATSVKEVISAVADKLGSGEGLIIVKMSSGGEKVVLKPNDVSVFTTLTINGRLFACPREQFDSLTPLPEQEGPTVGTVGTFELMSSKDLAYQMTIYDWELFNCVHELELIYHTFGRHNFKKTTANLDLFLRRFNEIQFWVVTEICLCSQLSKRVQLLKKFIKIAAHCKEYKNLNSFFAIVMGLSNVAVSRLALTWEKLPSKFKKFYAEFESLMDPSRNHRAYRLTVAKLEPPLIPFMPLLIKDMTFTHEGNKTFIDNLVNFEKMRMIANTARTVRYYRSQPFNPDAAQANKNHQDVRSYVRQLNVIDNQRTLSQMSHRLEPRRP
# [12] = biological target: Rap guanine nucleotide exchange factor 4 (Homo sapiens) (UniProt Q8WZA2); test: Confirmatory qHTS for antagonist of cAMP-regulated guanine nucleotide exchange factor 4 (EPAC2) (AID 1645885); conditions: EPAC2 Rap1B-BODIPY-GDP exchange fluorescence, biochemical; series mostly up to 114 µM; further: nearly all actives have a fitted effect of over 25% in size; further: potency means the concentration at half of the fitted maximal effect
# [13] = biological target: Rap guanine nucleotide exchange factor 3 (Homo sapiens) (UniProt O95398); test: Counterscreen qHTS for antagonist of cAMP-regulated guanine nucleotide exchange factor 3 (EPAC1) (AID 1645888); conditions: Rap1B-BODIPY-GDP nucleotide exchange, fluorescence; series mostly up to 154 µM
# Outline: (§1)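 Rap1B–BODIPY-GDP (250 nM) with 50 uM GDP; compounds pin-transferred to 9.74 nM–152 uM final (activator) or from 7.32 nM upwards (inhibitor). Fluorescence Ex/Em 480/540 nm read at 5 and 30 min, then after adding cAMP or buffer, at room temperature.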
# [14] = biological target: Rap guanine nucleotide exchange factor 3 (Homo sapiens) (UniProt O95398); test: Counterscreen qHTS for agonist of cAMP-regulated guanine nucleotide exchange factor 3 (EPAC1) (AID 1645889); conditions: EPAC1 Rap1B-BODIPY-GDP exchange, fluorescence; series mostly up to 154 µM; further: nearly all actives have a fitted effect of over 40% in size
# Outline: as §1
# [15] = Viability counterscreen for agonist of constitutive androstane receptor (CAR) against the NCATS DSHEA and TCM libraries (AID 1794838); conditions: HepG2 cell viability counterscreen, CAR agonist assay, co-treated with 0.75 µM CAR antagonist; series mostly up to 40 µM;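 further: cells exposed to compound for 24 h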
# Outline: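 In agonist mode, PK11195 is added at 0.75 uM final to HepG2-CYP2B6-hCAR cells dosed with test substances. Cultures incubate 24 h at 37C before a protease-based fluorogenic viability readout.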
# [16] = biological target: Nuclear receptor subfamily 1 group I member 3 (Homo sapiens) (UniProt Q14994); test: Primary qHTS for agonist of constitutive androstane receptor (CAR) against the NCATS DSHEA and TCM libraries (AID 1794839); conditions: CAR agonist reporter cells, qHTS luminescence, CAR antagonist co-added at 0.75 µM; series mostly up to 40 µM;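 further: HepG2 cells expressing human CAR with a CYP2B6 reporter plus PK11195 antagonist; luciferase reporter luminescence read with ONE-Glo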
# Sequence of Nuclear receptor subfamily 1 group I member 3 (Homo sapiens) (Q14994 whole entry, looked up): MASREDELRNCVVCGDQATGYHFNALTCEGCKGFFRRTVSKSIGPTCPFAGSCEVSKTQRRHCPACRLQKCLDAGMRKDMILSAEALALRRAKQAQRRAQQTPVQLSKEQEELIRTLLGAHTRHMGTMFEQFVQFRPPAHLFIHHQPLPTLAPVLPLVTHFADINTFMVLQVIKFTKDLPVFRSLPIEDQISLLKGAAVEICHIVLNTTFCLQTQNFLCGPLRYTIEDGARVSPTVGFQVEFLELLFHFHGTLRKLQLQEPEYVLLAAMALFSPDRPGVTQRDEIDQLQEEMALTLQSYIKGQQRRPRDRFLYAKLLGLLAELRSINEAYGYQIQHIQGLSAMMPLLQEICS
# Outline: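 Cells stably carrying hCAR and a CYP2B6 reporter (HepG2 background) are seeded and allowed 5 h to adhere. Substances at multiple concentrations are added alongside 0.75 µM PK11195, and luciferase signal is measured after 24 h.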
# [17] = HepG2 viability counterscreen (readout 2: ATP content) against the NCATS DSHEA and TCM libraries (AID 1794840); conditions: ATP content luminescence; series mostly up to 27.3 µM;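 further: HepG2 cells exposed to substances for about 24 h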
# Outline: (§2)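 Cytotoxicity was assessed in HepG2 cells plated at 1,000 cells/well and exposed for about 24 hours to a concentration series. Protease activity and ATP content were measured sequentially in each well.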
# [18] = HepG2 viability counterscreen (readout 1: protease activity) against the NCATS DSHEA and TCM libraries (AID 1794841); conditions: qHTS concentration series; series mostly up to 27.3 µM;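 further: cells exposed to compounds for about 24 h before the protease read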
# Outline: as §2
# [19] = Viability counterscreen for antagonist of constitutive androstane receptor (CAR) against the NCATS DSHEA and TCM libraries (AID 1794837); conditions: CAR reporter cell line viability counterscreen, qHTS; series mostly up to 40 µM;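 further: compound exposure lasted 24 h before viability reading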
# Outline: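 Fluorescence from CellTiter-Fluor reports live-cell protease activity in HepG2-CYP2B6-hCAR cells treated for 24 h with substances alongside 48 uM CITCO.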
compound,measurement,setting,value
CCCNCC(O)COc1ccccc1C(=O)CCc1ccccc1 (configuration not stated),Potency,[1],inactive
same,Potency,[2],18.6 µM (active)
same,Potency,[3],15 µM (active) and 16.6 µM (active)
COc1ccc(C2CNC(=O)C2)cc1OC1CCCC1 (configuration not stated),Potency,[1],inactive
same,Potency,[2],inactive
same,Potency,[3],inactive
Cn1c(=O)c2[nH]cnc2n(C)c1=O,Potency,[1],inactive
same,Potency,[2],inactive
same,Potency,[3],inactive
N[C@@H](Cc1c[nH]c2ccc(O)cc12)C(=O)O,Potency,[1],inactive
same,Potency,[2],inactive
same,Potency,[3],inactive
CN(C)CCOC(c1ccccc1)c1ccccc1,Potency,[1],inactive
same,Potency,[2],inactive
same,Potency,[3],inactive
O=C(c1ccc(OCCN2CCCCC2)cc1)c1c(-c2ccc(O)cc2)sc2cc(O)ccc12,Potency,[1],inactive
same,Potency,[2],21.1 µM (active) and 23.5 µM (active) and 20.6 µM (active)
same,Potency,[3],13.3 µM (active) and 18.6 µM (active) and 18.4 µM (active)
CCN1CCCC1CNC(=O)c1cc(S(=O)(=O)CC)c(N)cc1OC (configuration not stated),Potency,[1],inactive
same,Potency,[2],inactive
same,Potency,[3],inactive
CC(C)(C)C(=O)Oc1ccc(S(=O)(=O)Nc2ccccc2C(=O)NCC(=O)O)cc1,Potency,[1],inactive
same,Potency,[2],inactive
same,Potency,[3],inactive
COc1ccc2c(c1)c(CC(=O)O)c(C)n2C(=O)c1ccc(Cl)cc1,Potency,[1],inactive
same,Potency,[2],inactive
same,Potency,[3],inactive
COc1cc2nc(N3CCN(C(=O)c4ccco4)CC3)nc(N)c2cc1OC,Potency,[2],13 µM (active)
same,Potency,[3],13 µM (active)
Cc1ccc(C(=O)Nc2ccc(S(=O)(=O)O)c3cc(S(=O)(=O)O)cc(S(=O)(=O)O)c23)cc1NC(=O)c1cccc(NC(=O)Nc2cccc(C(=O)Nc3cc(C(=O)Nc4ccc(S(=O)(=O)O)c5cc(S(=O)(=O)O)cc(S(=O)(=O)O)c45)ccc3C)c2)c1,Potency,[1],7.08 µM (active)
same,Potency,[2],inactive
same,Potency,[3],inactive
same,activity,[4],5.77%
same,"activity change, negative = inhibition",[5],2.65%
same,activity,[6],-4.38%
same,activity,[7],6.94%
O=c1[nH]cc(F)c(=O)[nH]1,Potency,[1],inactive
same,Potency,[2],13.2 µM (active)
same,Potency,[3],23.7 µM (active) and 14.8 µM (active)
same,Potency,[8],6.48 µM (active)
C[C@@H]1CC(=O)NN=C1c1ccc(NN=C(C#N)C#N)cc1,Potency,[2],9.44 µM (active) and 18.6 µM (active)
same,Potency,[3],11.9 µM (active) and 23.7 µM (active)
Clc1ccccc1C(c1ccccc1)(c1ccccc1)n1ccnc1,Potency,[1],inactive
same,Potency,[2],10.5 µM (active)
same,Potency,[3],9.34 µM (active)
same,outcome,[9],inactive
same,Potency,[10],inactive
same,Potency,[11],inactive
same,Potency,[12],9.87 µM (active) and 5.3 µM (active)
same,"activity change, negative = inhibition",[13],6.78% [at 30.8 µM] (inactive)
CC[C@@]1(O)C(=O)OCc2c1cc1n(c2=O)Cc2cc3c(CN(C)C)c(O)ccc3nc2-1,Potency,[1],28.2 µM (active)
same,Potency,[2],16.8 nM (active) and 57.8 nM (active)
same,Potency,[3],10.6 nM (active) and 23 nM (active)
same,outcome,[9],inactive
same,Potency,[11],inactive
same,Potency,[12],inactive
OCCN1CCN(CCCN2c3ccccc3Sc3ccc(C(F)(F)F)cc32)CC1,Potency,[1],inactive
same,Potency,[2],18.8 µM (active)
same,Potency,[3],18.8 µM (active)
same,Potency,[10],inactive
same,Potency,[11],inactive
same,Potency,[12],44.1 µM (active)
same,activity,[4],-1.96%
same,Potency,[5],0.0306 µM (active)
same,activity,[6],-64.7%
same,activity,[7],-1.22%
same,Potency,[8],inactive
O=C(CCCN1CCC(O)(c2ccc(Cl)cc2)CC1)c1ccc(F)cc1,Potency,[1],inactive
same,Potency,[8],inactive
Cc1ccccc1N1C(=O)c2cc(S(N)(=O)=O)c(Cl)cc2NC1C (configuration not stated),Potency,[2],inactive
same,Potency,[3],inactive
Cn1ccc2cc3c(cc21)CCN3C(=O)Nc1cccnc1,Potency,[1],inactive
same,Potency,[2],inactive
same,Potency,[3],inactive
same,activity,[4],-1.14%
same,"activity change, negative = inhibition",[5],-1.78%
same,activity,[6],-11.7%
same,activity,[7],1.53%
C[C@H]1c2cccc(O)c2C(O)=C2C(=O)[C@]3(O)C(O)=C(C(N)=O)C(=O)[C@@H](N(C)C)[C@@H]3[C@@H](O)[C@@H]21,Potency,[1],22.4 µM (active)
same,Potency,[2],23.5 µM (active)
same,Potency,[3],9.34 µM (active)
same,Potency,[8],1.15 µM (active)
O=c1c(O)c(-c2ccc(O)c(O)c2)oc2cc(O)cc(O)c12,Potency,[1],inactive
same,Potency,[2],11.9 µM (active) and inactive and 9.2 µM (active)
same,Potency,[3],inactive and 14.6 µM (active)
same,Potency,[10],inactive
same,Potency,[11],inactive
same,Potency,[12],75.7 µM (active)
same,outcome,[13],inactive
same,Potency,[14],inactive
same,outcome,[15],inactive
same,outcome,[16],inactive
same,outcome,[17],inactive
same,outcome,[18],inactive
Nc1c2c(nc3ccccc13)CCCC2,Potency,[2],inactive
same,Potency,[3],inactive
Cn1c(=O)c2c(ncn2C)n(C)c1=O,Potency,[1],inactive
same,Potency,[2],inactive
same,Potency,[3],inactive
same,outcome,[19],inactive
same,outcome,[15],inactive
same,outcome,[16],inactive
same,outcome,[17],inactive
same,outcome,[18],inactive
CCOC(=O)C(C)(C)Oc1ccc(Cl)cc1,Potency,[1],inactive
same,Potency,[2],inactive
same,Potency,[3],inactive
